In PubChem BioAssay (Tox21):
Results filed as inconclusive are left out. The source made the active and inactive calls. Unless noted, the call rests on the fitted dose curve; in most records, active means well fitted curve in the direction sought with a large enough effect in the repeat runs; inconclusive means weak or mixed curves; inactive means no such curve, though single readings can be large; an effect the other way counts as inactive or inconclusive.

Key:
[1] = qHTS assay to identify small molecule agonists of the sonic hedgehog signaling (Shh) pathway (AID 1259368; calls by dose curve;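 further: NIH/3T3-derived 3T3Gli1-Luc cells carrying a stable Gli1-driven firefly luciferase reporter; series mostly up to about 92 µM; nearly all actives have a fitted effect of over 15% in size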)
Procedure, shortened: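 Read-out: firefly luciferase luminescence from a Gli1 response element reporter stably integrated in NIH/3T3-derived 3T3Gli1-Luc cells, measured 30 min at room temperature after reagent addition. Compound exposure lasted 24 hr at 37 C, 5% CO2.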

[2] = qHTS assay to identify small molecule antagonists of the sonic hedgehog signaling (Shh) pathway (AID 1259369; calls by dose curve; further: nearly all actives have a fitted effect of over 45% in size; further: potency means the concentration at half of the fitted maximal effect)
Procedure, shortened: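 Luminescence readout: firefly Luc under Gli1 response element in 3T3Gli1-Luc cells (NIH/3T3 clone). Antagonist mode, stimulation by conditioned medium; compound exposure 24hr at 37 C, 5% CO2.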

[3] = qHTS assay to identify small molecule agonists of the androgen receptor (AR) signaling pathway in the presence of an antagonist - cell viability counter screen (AID 1259379);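 further: MDA-kb2 human breast cancer cells carrying an MMTV luciferase reporter; series mostly up to about 92 µM; nearly all actives have a fitted effect of over 25% in size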
Procedure, shortened: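 Viability counter screen: CellTiter-Fluor fluorescence, measured in the same wells as the luciferase read-out. MDA-kb2 cells, 3,000/well, with nilutamide at 3.0uM final and compounds at 15 concentrations, 16 hr at 37C, 0% CO2.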

[4] = qHTS assay to identify small molecule agonists of the estrogen receptor beta (ER-beta) signaling pathway - cell viability counter screen (AID 1259380); further: nearly all actives have a fitted effect of over 30% in size
Procedure, shortened: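 Luminescence read-out (CellTiter-Glo, 30 min, room temp) taken in the same wells as the beta-lactamase reporter assay; ER-beta-UAS-bla HEK293T cells exposed to DMSO-dissolved compounds for 16 hr at 37C in 2% charcoal-stripped FBS medium.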

[5] = target: Androgen receptor (Homo sapiens) (UniProt P10275); assay: qHTS assay to identify small molecule agonists of the androgen receptor (AR) signaling pathway in the presence of an antagonist (AID 1259381; calls by dose curve; further: nearly all actives have a fitted effect of over 15% in size; further: potency means the concentration at half of the fitted maximal effect)
Sequence of Androgen receptor (Homo sapiens) (P10275 whole entry, looked up): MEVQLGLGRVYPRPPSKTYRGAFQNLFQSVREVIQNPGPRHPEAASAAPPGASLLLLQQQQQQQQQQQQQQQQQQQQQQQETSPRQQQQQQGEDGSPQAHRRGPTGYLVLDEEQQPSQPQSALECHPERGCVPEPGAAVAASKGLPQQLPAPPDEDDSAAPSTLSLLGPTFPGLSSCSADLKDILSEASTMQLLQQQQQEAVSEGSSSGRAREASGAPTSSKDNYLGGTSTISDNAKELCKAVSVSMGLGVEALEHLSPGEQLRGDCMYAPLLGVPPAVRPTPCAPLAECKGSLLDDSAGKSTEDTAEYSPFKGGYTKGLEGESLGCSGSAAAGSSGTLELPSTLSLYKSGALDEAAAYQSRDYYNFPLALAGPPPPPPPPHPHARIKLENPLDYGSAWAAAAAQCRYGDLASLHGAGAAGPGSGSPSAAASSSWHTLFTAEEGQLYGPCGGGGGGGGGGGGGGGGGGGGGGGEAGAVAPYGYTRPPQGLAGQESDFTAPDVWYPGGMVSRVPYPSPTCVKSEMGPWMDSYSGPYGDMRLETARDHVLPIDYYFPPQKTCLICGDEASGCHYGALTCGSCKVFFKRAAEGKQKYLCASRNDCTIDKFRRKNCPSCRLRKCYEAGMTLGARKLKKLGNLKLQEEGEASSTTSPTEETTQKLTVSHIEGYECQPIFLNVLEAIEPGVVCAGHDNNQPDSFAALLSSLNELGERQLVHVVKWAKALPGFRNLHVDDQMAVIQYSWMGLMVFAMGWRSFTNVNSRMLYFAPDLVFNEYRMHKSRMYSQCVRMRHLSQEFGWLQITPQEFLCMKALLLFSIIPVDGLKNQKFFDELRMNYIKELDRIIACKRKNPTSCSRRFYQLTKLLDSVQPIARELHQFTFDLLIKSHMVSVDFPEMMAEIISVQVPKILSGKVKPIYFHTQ
Procedure, shortened: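 Luciferase read-out (ONE-Glo, 30min room temperature) in MDA-kb2 MMTV-reporter cells; agonist mode run in presence of AR antagonist nilutamide, 3.0uM final. Compounds tested as 15-point series, 16hr exposure at 37C, 0% CO2.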

[6] = qHTS assay to identify small molecule antagonists of the estrogen receptor beta (ER-beta) signaling pathway - cell viability counter screen (AID 1259382); further: series mostly up to about 92 µM; nearly all actives have a fitted effect of over 55% in size
Procedure, shortened: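 Luminescent ATP read-out (CellTiter-Glo, 30 min, RT) taken in the same wells as the bla reporter assay. HEK293T ER-beta-UAS-bla cells in 2% charcoal-stripped FBS were exposed to compounds with 1nM E2 for 16 hr at 37C.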

[7] = target: Estrogen receptor (Homo sapiens) (UniProt P03372); assay: qHTS assay to identify small molecule agonists of the estrogen receptor alpha (ER-alpha) signaling pathway in the presence of an antagonist (AID 1259383; calls by dose curve; further: top concentration of the series differs between compounds; nearly all actives have a fitted effect of over 15% in size)
Sequence of Estrogen receptor (Homo sapiens) (P03372 whole entry, looked up): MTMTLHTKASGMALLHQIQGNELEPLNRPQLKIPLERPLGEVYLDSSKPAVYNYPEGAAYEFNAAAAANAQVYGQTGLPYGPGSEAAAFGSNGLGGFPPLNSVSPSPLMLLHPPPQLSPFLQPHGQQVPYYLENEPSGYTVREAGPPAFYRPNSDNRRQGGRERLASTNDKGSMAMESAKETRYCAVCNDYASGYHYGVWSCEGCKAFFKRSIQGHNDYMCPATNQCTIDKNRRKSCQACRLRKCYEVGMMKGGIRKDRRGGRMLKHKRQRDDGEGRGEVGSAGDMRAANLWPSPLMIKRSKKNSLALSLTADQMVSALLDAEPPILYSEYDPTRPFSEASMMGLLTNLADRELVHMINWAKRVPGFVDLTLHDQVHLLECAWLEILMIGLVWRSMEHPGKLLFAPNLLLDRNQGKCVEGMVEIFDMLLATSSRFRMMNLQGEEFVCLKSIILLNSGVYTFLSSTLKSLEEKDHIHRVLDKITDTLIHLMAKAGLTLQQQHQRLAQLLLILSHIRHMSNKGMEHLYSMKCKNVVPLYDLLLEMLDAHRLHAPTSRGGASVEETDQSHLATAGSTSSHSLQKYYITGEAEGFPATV
Procedure, shortened: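 Luciferase luminescence (ONE-Glo, 30min at room temperature) measured in VM7Luc4E2 cells after 22hr compound exposure at 15 concentrations, with 10.0nM ICI-182,780 final present; cells express endogenous ER-alpha and carry four EREs upstream of luciferase.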

[8] = qHTS assay to identify small molecule agonists or antagonists of the thyroid stimulating hormone receptor (TSHR) signaling pathway - wild type cell line counter screen (AID 1259384; calls by dose curve)
Procedure, shortened: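 Wild-type HEK293 cells were plated 18 h at 37 C/5% CO2, pin-dosed with compound plus Ro20-1724 medium, held 30 min at room temperature, then given cAMP-d2 and anti-cAMP-cryptate; fluorescence was read after 1 h. Fifteen concentrations, triplicate.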

[9] = qHTS assay to identify small molecule agonists of the estrogen receptor alpha (ER-alpha) signaling pathway in the presence of an antagonist - cell viability counter screen (AID 1259386);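 further: series mostly up to about 92 µM; cells exposed to compounds for 22 h at 37 °C before the viability read; nearly all actives have a fitted effect of over 30% in size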
Procedure, shortened: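 Read-out: CellTiter-Fluor fluorescence after 1hr reagent incubation, measured in the same wells as the luciferase readout. VM7Luc4E2 cells were exposed to 15 compound concentrations with 10.0nM ICI-182,780 for 22hr at 37C.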

[10] = qHTS assay to identify small molecule antagonists of the TGF-beta/Smad signaling pathway - cell viability counter screen (AID 1346824); further: nearly all actives have a fitted effect of over 50% in size
Procedure, shortened: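 SBE-bla HEK 293T cells were plated overnight at 37 C, then given compounds in DMSO plus TGF-beta1 (added as 0.25 ng/mL solution) for 5 hr. After the bla read, CellTiter-Glo was added to the same wells and luminescence read after 30 min at room temperature.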

[11] = qHTS assay to identify small molecule agonists of the TGF-beta/Smad signaling pathway - cell viability counter screen (AID 1346829); further: top concentration of the series differs between compounds; nearly all actives have a fitted effect of over 45% in size
Procedure, shortened: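 CellTiter-Glo luminescence readout; SBE-bla HEK 293T cells, overnight plating, compound 5 hr at 37 C/5% CO2, then bla substrate 2 hr RT, then CellTiter-Glo 30 min RT.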

[12] = qHTS assay to identify small molecule agonists of the TGF-beta/Smad signaling pathway (AID 1346859; active means well fitted activation curve with a large enough effect in the signal ratio in the repeat runs, not every such curve was filed as active; the % refers to the signal ratio; further: series mostly up to about 77 µM)
Procedure, shortened: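 Smad-responsive beta-lactamase reporter cells (HEK 293T) received compounds from DMSO stocks after overnight attachment, were incubated 5 hr, then treated 2 hr with FRET substrate before dual-emission fluorescence measurement (405 nm excitation).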

[13] = target: Thyrotropin receptor (Homo sapiens) (UniProt P16473); assay: qHTS assay to identify small molecule antagonists of the thyroid stimulating hormone receptor (TSHR) signaling pathway (AID 1259385; calls by dose curve; further: nearly all actives have a fitted effect of over 20% in size; further: potency means the concentration at half of the fitted maximal effect)
Sequence of Thyrotropin receptor (Homo sapiens) (P16473 whole entry, looked up): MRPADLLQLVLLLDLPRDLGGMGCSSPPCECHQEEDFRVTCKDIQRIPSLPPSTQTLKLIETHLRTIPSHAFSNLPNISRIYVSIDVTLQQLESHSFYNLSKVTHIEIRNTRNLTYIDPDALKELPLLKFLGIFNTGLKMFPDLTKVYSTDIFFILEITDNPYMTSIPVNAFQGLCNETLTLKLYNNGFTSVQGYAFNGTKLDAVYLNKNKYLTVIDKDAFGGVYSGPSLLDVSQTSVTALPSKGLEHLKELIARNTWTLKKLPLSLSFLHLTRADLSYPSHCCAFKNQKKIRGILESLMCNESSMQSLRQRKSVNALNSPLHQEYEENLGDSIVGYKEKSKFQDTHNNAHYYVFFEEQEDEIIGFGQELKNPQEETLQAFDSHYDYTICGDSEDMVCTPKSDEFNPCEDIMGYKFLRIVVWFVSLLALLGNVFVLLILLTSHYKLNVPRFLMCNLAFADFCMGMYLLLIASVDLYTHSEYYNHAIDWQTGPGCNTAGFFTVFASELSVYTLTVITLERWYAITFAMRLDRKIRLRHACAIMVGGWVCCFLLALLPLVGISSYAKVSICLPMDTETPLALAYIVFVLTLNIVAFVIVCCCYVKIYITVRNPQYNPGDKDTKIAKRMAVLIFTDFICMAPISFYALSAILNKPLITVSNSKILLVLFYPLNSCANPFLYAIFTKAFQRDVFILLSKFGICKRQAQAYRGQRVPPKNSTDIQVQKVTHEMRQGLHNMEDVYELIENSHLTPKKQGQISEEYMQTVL
Procedure, shortened: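 TSHR-HEK293 cells were plated and held 18 h at 37C/5% CO2, then given compound plus Ro20-1724 and stimulated with TSH at 1.5 ng/mL final. After 30 min at room temperature, cAMP was detected with cAMP-d2/anti-cAMP-cryptate (1 h) by fluorescence.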

[14] = target: Progesterone receptor (Homo sapiens) (UniProt P06401); assay: qHTS assay to identify small molecule agonists of the progesterone receptor (PR) signaling pathway (AID 1346784; calls by dose curve; further: nearly all actives have a fitted effect of over 30% in size)
Sequence of Progesterone receptor (Homo sapiens) (P06401 whole entry, looked up): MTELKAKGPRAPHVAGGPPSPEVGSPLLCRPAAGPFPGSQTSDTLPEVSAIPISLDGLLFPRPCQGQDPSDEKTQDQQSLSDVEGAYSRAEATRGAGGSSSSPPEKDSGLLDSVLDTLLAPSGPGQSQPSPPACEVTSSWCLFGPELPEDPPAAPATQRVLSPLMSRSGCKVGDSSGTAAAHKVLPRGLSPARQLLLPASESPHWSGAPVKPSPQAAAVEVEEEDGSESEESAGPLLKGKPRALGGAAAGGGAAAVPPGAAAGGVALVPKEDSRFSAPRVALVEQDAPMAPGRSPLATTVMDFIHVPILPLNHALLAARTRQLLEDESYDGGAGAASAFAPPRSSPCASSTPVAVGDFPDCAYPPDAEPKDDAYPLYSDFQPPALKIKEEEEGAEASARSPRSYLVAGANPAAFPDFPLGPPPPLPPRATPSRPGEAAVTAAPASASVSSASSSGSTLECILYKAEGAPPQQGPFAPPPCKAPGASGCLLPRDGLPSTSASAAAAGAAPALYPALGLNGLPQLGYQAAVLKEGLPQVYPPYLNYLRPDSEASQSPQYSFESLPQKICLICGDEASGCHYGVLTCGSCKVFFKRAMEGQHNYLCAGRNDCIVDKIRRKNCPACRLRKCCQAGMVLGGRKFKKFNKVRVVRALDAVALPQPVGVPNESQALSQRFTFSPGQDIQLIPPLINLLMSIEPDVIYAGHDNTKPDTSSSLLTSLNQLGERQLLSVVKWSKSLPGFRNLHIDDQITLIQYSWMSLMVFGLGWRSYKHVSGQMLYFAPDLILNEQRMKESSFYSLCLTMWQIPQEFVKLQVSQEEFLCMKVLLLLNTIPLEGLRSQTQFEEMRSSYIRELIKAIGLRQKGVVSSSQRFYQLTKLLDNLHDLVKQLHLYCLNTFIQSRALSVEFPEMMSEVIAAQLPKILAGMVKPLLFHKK
Procedure, shortened: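 Agonist mode, quantitative HTS format in a HEK 293T line expressing a UAS-controlled beta-lactamase reporter; 16 hr compound exposure at 37C in 2% charcoal-stripped FBS, then LiveBLAzer B/G FRET fluorescence.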

[15] = target: Progesterone receptor (Homo sapiens) (UniProt P06401); assay: qHTS assay to identify small molecule antagonists of the progesterone receptor (PR) signaling pathway (AID 1346795; active means well fitted inhibition curve with a large enough effect in the signal ratio in the repeat runs, not every such curve was filed as active; the % refers to the signal ratio)
Procedure, shortened: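 HEK293T PR-UAS-bla reporter cells in charcoal-stripped serum (2%) received compound after a 6 hr settling period, followed by R5020 agonist at 1 nM final; 16 hr incubation preceded the FRET substrate step and fluorescence measurement.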

[16] = qHTS assay to identify small molecule antagonists of the progesterone receptor (PR) signaling pathway - cell viability counter screen (AID 1346798); further: series mostly up to about 92 µM; nearly all actives have a fitted effect of over 50% in size
Procedure, shortened: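 Same-well multiplex: after 16 hr at 37C with compound and R5020 stimulation, HEK293T cells carrying a UAS-bla reporter received LiveBLAzer substrate (2 hr RT), then CellTiter-Glo (30 min RT) for luminescent viability.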

[17] = target: Thyrotropin-releasing hormone receptor (Homo sapiens) (UniProt P34981); assay: qHTS assay to identify small molecule antagonists of the thyrotropin-releasing hormone receptor (TRHR) signaling pathway (AID 1346877; active means well fitted inhibition curve with a large enough effect in the repeat runs, not every such curve was filed as active; further: series mostly up to about 51 µM)
Sequence of Thyrotropin-releasing hormone receptor (Homo sapiens) (P34981 whole entry, looked up): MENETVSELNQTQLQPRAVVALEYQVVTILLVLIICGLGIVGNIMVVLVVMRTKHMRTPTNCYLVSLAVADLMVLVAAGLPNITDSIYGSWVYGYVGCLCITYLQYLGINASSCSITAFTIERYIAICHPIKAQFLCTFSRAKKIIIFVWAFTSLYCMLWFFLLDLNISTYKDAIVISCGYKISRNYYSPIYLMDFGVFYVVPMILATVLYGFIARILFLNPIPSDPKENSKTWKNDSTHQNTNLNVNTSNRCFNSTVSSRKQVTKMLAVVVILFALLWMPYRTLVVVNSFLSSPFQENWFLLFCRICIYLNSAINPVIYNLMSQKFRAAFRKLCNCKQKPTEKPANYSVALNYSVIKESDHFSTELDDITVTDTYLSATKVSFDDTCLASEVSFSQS
Procedure, shortened: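 HEK293/TRHR cells, 18 h, 37 °C; Ca2+ dye 2 h; cpd 5 min RT; TRH 1 nM final; fluorescence read 3 min, 1 s intervals; 15 concs, triplicate.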

[18] = qHTS assay to identify small molecule agonists of the progesterone receptor (PR) signaling pathway - cell viability counter screen (AID 1346799; calls by dose curve; further: nearly all actives have a fitted effect of over 45% in size)
Procedure, shortened: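 Counter screen for cytotoxicity: compound-treated PR-UAS-bla HEK293T cells (16 hr, 37C, 5% CO2) were assayed with CellTiter-Glo, luminescence measured after 30 min at room temperature.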

[19] = target: Estrogen receptor beta (Homo sapiens) (UniProt Q92731); assay: qHTS assay to identify small molecule antagonists of the estrogen receptor beta (ER-beta) signaling pathway (AID 1259378; active means well fitted inhibition curve with a large enough effect in the signal ratio in the repeat runs, not every such curve was filed as active; the % refers to the signal ratio)
Sequence of Estrogen receptor beta (Homo sapiens) (Q92731 whole entry, looked up): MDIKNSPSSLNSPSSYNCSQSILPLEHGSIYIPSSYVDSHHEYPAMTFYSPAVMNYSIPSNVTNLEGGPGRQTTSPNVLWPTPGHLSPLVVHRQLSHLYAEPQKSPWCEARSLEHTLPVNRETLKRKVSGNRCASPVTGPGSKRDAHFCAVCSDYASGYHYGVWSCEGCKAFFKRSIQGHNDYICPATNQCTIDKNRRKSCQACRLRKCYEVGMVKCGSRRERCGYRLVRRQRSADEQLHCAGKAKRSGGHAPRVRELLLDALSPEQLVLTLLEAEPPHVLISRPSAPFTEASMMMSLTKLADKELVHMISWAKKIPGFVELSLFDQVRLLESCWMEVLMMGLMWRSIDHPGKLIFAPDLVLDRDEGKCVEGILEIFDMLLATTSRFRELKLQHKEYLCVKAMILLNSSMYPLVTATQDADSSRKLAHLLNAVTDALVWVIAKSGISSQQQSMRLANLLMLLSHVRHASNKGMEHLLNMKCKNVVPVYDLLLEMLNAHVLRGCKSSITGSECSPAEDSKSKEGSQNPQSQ
Procedure, shortened: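 ER-beta-UAS-bla HEK293T (GripTite) cells in 2% charcoal-stripped FBS medium were preincubated 6 hr at 37C, dosed with compound, then stimulated with 1 nM E2 (final) for 16 hr; beta-lactamase reporter read by B/G FRET fluorescence after 2 hr substrate loading.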

[20] = target: Estrogen receptor beta (Homo sapiens) (UniProt Q92731); assay: qHTS assay to identify small molecule agonists of the estrogen receptor beta (ER-beta) signaling pathway (AID 1259377; active means well fitted activation curve with a large enough effect in the signal ratio in the repeat runs, not every such curve was filed as active; the % refers to the signal ratio)
Procedure, shortened: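 A UAS-controlled beta-lactamase reporter in ER-beta-UAS-bla HEK293T cells reports receptor activation. Compounds act for 16 hr at 37C in 2% charcoal-stripped serum, and a FRET substrate is read by fluorescence after 2 hours.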

Measured: Potency

CCCC(=O)O[C@]1(C(=O)CCl)[C@@H](C)C[C@H]2[C@@H]3CCC4=CC(=O)C=C[C@]4(C)[C@@]3(F)C(=O)C[C@@]21C
active: [5] 0.0047 µM
not listed: [13] | [14] | [15] | [16] | [17] | [18] | [19] | [20]
inactive: all other assays above

Cc1cc(C)cc(OCC2CNC(=O)O2)c1 (stereo not drawn)
not listed: [5] | [17] | [18] | [19] | [20]
inactive: all other assays above

Nc1ccc2cc(S(=O)(=O)O)ccc2c1
not listed: [5] | [13] | [18] | [19] | [20]
inactive: all other assays above

O=c1[nH]c(=O)n([C@H]2O[C@H](CO)[C@@H](O)[C@@H]2O)cc1/C=C\Br
not listed: [8] | [13] | [17] | [18] | [19] | [20]
inactive: all other assays above

CC(C)=CC(=O)O
not listed: [5] | [11] | [17] | [19] | [20]
inactive: all other assays above

O=C(O)c1ccccc1S
not listed: [5] | [15] | [17] | [20]
inactive: all other assays above

CC(C)=CCC/C(C)=C/C(=O)O
not listed: [5] | [8] | [11] | [13] | [19] | [20]
inactive: all other assays above

c1cc(CN2CCCCC2)cc(OCCCNc2nc3ccccc3s2)c1
inactive: [1] | [20] | [6] | [7] | [8] | [14] | [16] | [10] | [11] | [12]
active: [2] 4.73 µM | [13] 29.8 µM

NC(=O)c1ncn([C@@H]2O[C@H](CO)[C@@H](O)[C@H]2O)c1N
not listed: [5] | [17] | [19] | [20]
inactive: all other assays above

O=C1C(CCS(=O)c2ccccc2)C(=O)N(c2ccccc2)N1c1ccccc1 (stereo not drawn)
not listed: [5] | [8] | [9] | [10] | [13] | [19] | [20]
inactive: all other assays above

NCCNC(=O)c1ccc(Cl)cn1
not listed: [5] | [19] | [20]
inactive: all other assays above

O=C(O)c1ccccc1-c1ccc(C(F)(F)F)cc1
not listed: [5] | [9] | [11] | [19] | [20]
inactive: all other assays above

CCCCC1CCCCC(=O)O1 (stereo not drawn)
not listed: [5] | [17] | [19] | [20]
inactive: all other assays above

CC(C)CCCC(C)CCCC(C)CCCCC(C)CCCC(C)CCCC(C)C (stereo not drawn)
not listed: [5] | [7] | [17] | [18] | [19] | [20]
inactive: all other assays above

CO
not listed: [5] | [7] | [9] | [15] | [19] | [20]
inactive: all other assays above
